Inconclusive results are not listed. A number with no mark means an inactive call. Calls follow the shape of the dose curve; as a rule, active = well fitted cell-killing curve with a large enough effect; inconclusive = small, poorly fitted or top-dose-only effect; inactive = flat fitted curve, though single readings scatter.
Assay: qHTS of pediatric cancer cell lines to identify multiple opportunities for drug repurposing: Primary screen for RD cells (AID 1347104); also: nearly all actives have a fitted effect of over 55% in size
Conditions: RD rhabdomyosarcoma viability, CellTiter-Glo luminescence, 48 h; series mostly up to 46 µM; activity change, negative = cytotoxic: at the top concentration
Description: Drug repurposing or repositioning has been offered as a strategy for drug development in oncology programs. This approach has special potential for childhood cancers and other rare or orphan diseases, where the expected return on new drug development has been a disincentive to pharmaceuticals. […] In this project we exploit the poly-pharmacology of drugs to discover new indications via phenotypic screening of a panel of 19 well-characterized cell lines derived from solid tumors seen in children and adolescents. The goal is to identify approved drugs with previously unrecognized anticancer properties that has the potential to reveal new mechanisms and biological processes involved in carcinogenesis or drug resistance. We employed a titration-based paradigm (quantitative high-throughput screening or qHTS), where all compounds were tested at multiple concentrations for their effect on cell viability. Concentration-response curves (CRCs) were derived directly from the primary screen, and both potency and efficacy values were used to identify compounds with robust bioactivity profiles. We screened the NIH Chemical Genomics Center (NCGC) Pharmaceutical Collection (NPC) and Mechanism Interrogation Plate (MIPE) small molecule collections of approved and investigational compounds against these cell lines; and measured metabolically active cells after 48 hours of compound treatment as a proxy for cell viability. […] Assay Submitter: Nathalia J. Martinez, National Center for Advancing Translational Sciences, National Institutes of Health, Rockville, MD, USA; email: natalia.martinez@nih.gov Shen, M et al. Quantitative high-throughput phenotypic screening of pediatric cancer cell lines identifies multiple opportunities for drug repurposing. Oncotarget 2017 Dec 19;9(4):4758-4772. PMID 29435139.
The cells were obtained from University of North Carolina (UNC), Pediatric Preclinical Testing Program (PPT), and Coriell Institute (CI). qHTS cell viability assay: Cells were assayed in growth media at a density of 500-1,000 cells/well. Five microliters of cells were dispensed into 1,536-well, white, solid-bottom, TC-treated plates (Greiner Bio One) using a multidrop dispenser and incubated at 37 degrees C, 5% CO2, under a humidified atmosphere for 5 hours. Twenty-three nanoliters of compounds and controls (neutral control DMSO or positive control bortezomib at final concentration of 2.3 µM) were subsequently transferred by Kalypsys pintool. For primary screens, the MIPE collection was tested at 11-point dilutions (final concentrations range from 0.78 nM to 46 µM) and the NPC collection at 8-point dilutions (final concentrations range from 0.59 nM to 46 µM). Compounds tested in follow-up screens were assayed at 11-point dilutions. Cells were incubated for 48 hours, followed by addition of 3 µL of CellTiter-Glo (Promega). After a 15 min incubation at room temperature, samples were analyzed for luminescence intensity using a ViewLux High-throughput CCD imager equipped with clear filters.

Row | Compound | activity change, negative = cytotoxic
1 | C[C@@H]1CN(c2c(F)c(F)c3c(=O)c(C(=O)O)cn(C4CC4)c3c2F)C[C@H](C)N1 | 11.6% [at 16.1 µM]
2 | CN1CCCCC1CCN1c2ccccc2Sc2ccc(S(C)=O)cc21 (stereo not given) | -26%
3 | CCCCC(CC)COC(=O)c1ccccc1O (stereo not given) | 6.59%
4 | O=C1OC(OC(=O)c2cccnc2Nc2cccc(C(F)(F)F)c2)c2ccccc21 (stereo not given) | -4.24%
5 | COc1ccccc1O | 17.5% [at 92.7 µM]
6 | Nc1cc(=O)[nH]c(N)n1 | 7.46%
7 | CCOC(=O)c1ccc(O)cc1 | 8.07%
8 | CC(O)COc1ccccc1 (stereo not given) | 18.5%
9 | COC(=O)[C@H]1[C@H]2C[C@@H]3c4[nH]c5cc(OC)ccc5c4CCN3C[C@H]2C[C@@H](OC(=O)COc2ccc(OC)cc2)[C@@H]1OC | -3.28%
10 | NC(=O)N/N=C/c1ccc([N+](=O)[O-])o1 | -0.866%
11 | O=C1c2c(O)cccc2Cc2cccc(O)c21 | 2.68%
12 | C#CCN(C)Cc1ccccc1 | 16.2%
13 | CCCCCCCCCCCCCCCCCCOCC(O)CO (stereo not given) | 19.6%
14 | CN(C)CCN(Cc1ccccc1)c1ccccn1 | -2.48%
15 | c1ccc2c(CC3=NCCN3)cccc2c1 | -11.8%
16 | CCN(CC)C(=O)Nc1ccc(OCC(O)CNC(C)(C)C)c(C(C)=O)c1 (stereo not given) | 1.65%
17 | C=CCn1c(=O)n([C@@H]2O[C@H](CO)[C@@H](O)[C@H]2O)c2nc(N)[nH]c(=O)c21 | 20%
18 | O=C1NC(=O)[C@@]2(CCOc3ccc(F)cc32)N1 | 3.11%
19 | NS(=O)(=O)c1cc2c(cc1Cl)NC(CSCc1ccccc1)=NS2(=O)=O | 1.92%
20 | Cc1cccc(C)c1NC(=O)CN(CC(=O)O)CC(=O)O | 20.1%

Row | Compound | activity change, negative = cytotoxic
21 | CCCCN(CCCC)CCCOC(=O)c1ccc(N)cc1 | 1.04%
22 | NC1CCN(c2cccc(Cl)n2)CC1 | -2.77%
23 | CC1=C(CC(=O)O)c2cc(F)ccc2/C1=C\c1ccc(S(C)(=O)=O)cc1 | -5.31%
24 | Oc1ccc(C(O)CNCCCCCCNCC(O)c2ccc(O)c(O)c2)cc1O (stereo not given) | -2.83%
25 | Nc1ccc(S(=O)(=O)Nc2nccs2)cc1 | 13.2%
26 | O=C(O)CN1C(=O)c2cccc3cccc(c23)C1=O | 12%
27 | O=S(=O)(O)c1cc(I)c(O)c2ncccc12 | 4.34%
28 | NC(=O)NC(=O)Cc1ccccc1 | 6.18%
29 | CCC(=O)Nc1ccc(O)cc1 | 7.64%
30 | CC(=O)Oc1ccc(C2(c3ccc(OC(C)=O)cc3)C(=O)Nc3ccccc32)cc1 | -13.4%
31 | NC(=O)c1ncn([C@@H]2O[C@H](CO)[C@@H](O)[C@H]2O)c1N | 5.68%
32 | Nc1ccc(S(=O)(=O)Nc2ccc(Cl)nn2)cc1 | 0.813%
33 | OC[C@H]1O[C@@H](O[C@@H]2[C@@H](CO)O[C@](O)(CO)[C@H]2O)[C@H](O)[C@@H](O)[C@H]1O | 1.33%
34 | CC1=C(C/C=C(\C)CCC[C@H](C)CCC[C@H](C)CCCC(C)C)C(=O)c2ccccc2C1=O | 6.67%
35 | Nc1ccc(S(=O)(=O)Nc2ccccc2)cc1 | 2.97%
36 | CN(C)CCOC(C)(c1ccccc1)c1ccccn1 (stereo not given) | 11.1%
37 | CC12CCC(CC1)C(C)(C)O2 | 12.7%
38 | CCN(CC)CCNC(C(=O)OCCC(C)C)c1ccccc1 (stereo not given) | 0.779%
39 | CCCCN1CCCC[C@H]1C(=O)Nc1c(C)cccc1C | -6.16%
40 | C[C@H](NC(CCc1ccccc1)C(=O)O)C(=O)N1CCC[C@H]1C(=O)O (stereo not given in full) | 8.95%
